Potency and activity change, negative = cytotoxicity data for 40 compounds are collected here from PubChem BioAssay (Tox21).

SMILES strings stand for the structures. Records with an inconclusive call do not appear. Entries that show only a call come without a potency. A number with no mark means an inactive call. The source made the active and inactive calls. The call rests on the fitted dose curve; in most records, active means well fitted cell-killing curve with a large enough effect in the repeat runs; inconclusive means weak or mixed curves, or effect the other way; inactive means no such curve, though single readings can be large or run the other way.
Potency means the concentration at half of the fitted maximal effect.

A short description of the assay: qHTS assay to identify small molecule agonists of the RXR signaling pathway - cell viability counter screen (AID 1159529). Further: nearly all actives have a fitted effect of over 50% in size. The settings on record: RXR-alpha-bla HEK293T viability, CellTiter-Glo, 16 h; series mostly up to 76.8 µM. The text has this: National Center for Advancing Translational Sciences [NCATS]
NIH Chemical Genomics Center [NCGC]
U.S. Environmental Protection Agency [EPA]
National Institutes of Environmental Health Sciences [NIEHS]
National Toxicology Program [NTP]
U.S. Food and Drug Administration [FDA]
The Retinoid X receptor (RXR), a nuclear hormone receptor expressed in liver, spleen, placenta, epidermis, central nervous system. These receptors are able to form homo and heterodimers with other nuclear receptors and due to this heterodimerizing ability, RXR functions as master regulators producing diverse physiological effects. Three subtypes of RXR exist; alpha, beta and gamma. Retinoid X receptor alpha (RXR-alpha) has potential roles in metabolic signaling pathways, skin alopecia, dermal cysts, cardiac development, insulin sensitization etc. Therefore screening environmental chemicals on RXR-alpha signaling can be used for the studies focused on such therapeutic applications. For quantification of RXR-alpha ligands signaling, GeneBLAzer RXR alpha-UAS-bla HEK 293T (Life Technologies, Carlsbad, CA) cells containing a beta-lactamase reporter-gene under control of Retinoid X receptor-alpha response element were used to screen Tox21 10K library. The cytotoxicity of the Tox21 compound library against the RXR-alpha HEK 293T cell line was tested in parallel by measuring cell viability using CellTiter-Glo assay (Promega Corporation, Madison, WI) in the same wells.
Tox21 Assay Protocol Summary:
RXR-alpha HEK 293T cells were dispensed at 2,000 cells/6 uL of assay medium containing 2% charcoal-stripped FBS using a Multidrop Combi (ThermoFisher Scientific, Waltham, MA) dispenser. The assay was performed in black wall/clear-bottom 1536-well plates (Greiner Bio-One North America Inc. Monroe, NC). Tetraoctyl ammonium bromide was used as a positive control in the cytotoxicity screen. After the assay plates were incubated at 37 C and 5% CO2 for 5 hr, 23 nL of compounds dissolved in DMSO, positive control or DMSO only were transferred to the assay plate by a Pintool station (Kalypsys, San Diego, CA). The assay plates were incubated at 37 C and 5% CO2 for 16 hr. One uL of LiveBLAzer B/G FRET substrate (Life Technologies) was added using a Flying Reagent Dispenser (FRD) (Aurora Discovery, San Diego, CA) and the plates were incubated at room temperature for 2 hr. Fluorescence intensity (405 nm excitation, 460/530 nm emission) was measured using an Envision plate reader (PerkinElmer, Shelton, CT). For cytotoxicity, 4 uL/well of CellTiter-Glo reagent was added into the assay plates using an FRD. After 30 min incubation at room temperature, the luminescence intensity was measured using a ViewLux plate reader (PerkinElmer).
As to `CCCN(CCCl)c1c([N+](=O)[O-])cc(C(F)(F)F)cc1[N+](=O)[O-]`, the Potency result was “inactive”.

For the compound `CCC(COC(=O)c1cc(OC)c(OC)c(OC)c1)(c1ccccc1)N(C)C` (stereo not given), the Potency result is “inactive”.

For `CC[C@H]1C[C@H]2[C@@H]3CCC4=CC(=O)CC[C@@H]4[C@H]3CC[C@]2(C)[C@H]1O`, the Potency entry is “inactive”.

In the case of `Cc1ccc2ccccc2c1`, the Potency entry was “inactive”.

As to `CCOC(=O)COc1cc(-c2nn(C)c(OC(F)F)c2Cl)c(F)cc1Cl`, the Potency entry is “inactive”.

`CCCCCCCCCC(=O)O[C@H]1CC[C@H]2[C@@H]3CCC4=CC(=O)CC[C@@H]4[C@H]3CC[C@]12C`: the Potency result is “inactive”.

Take `C=CC(=O)OCCCCO`: the Potency result is “inactive”.

In the case of `CCOC(=O)C(Cl)C(C)=O` (stereo not given), the Potency result is “inactive”.

For `BrCC(Br)C1CCC(Br)C(Br)C1` (stereo not given), the Potency result is “inactive”.

`CCOP(=O)(OCC)SCCSCC`: the Potency result is “inactive”.

As for `C=CCC1([C@H](C)CCC)C(=O)NC(=O)NC1=O`, the Potency result is “inactive”.

Take `CCOP(O)OCC`: the Potency result is “inactive”.

Consider `CC(=O)[C@H]1CC[C@H]2[C@@H]3CC[C@H]4C[C@](C)(O)CC[C@]4(C)[C@H]3CC[C@]12C`, for which the Potency result is “inactive”.

Regarding `Cc1c(F)c(F)c(COC(=O)C2C(/C=C(\Cl)C(F)(F)F)C2(C)C)c(F)c1F` (stereo not given), the Potency result is “inactive”.

Regarding `O=C1C(=O)c2cccc3cccc1c23`, the Potency entry is “inactive”.

For the compound `Clc1cccc2ccccc12`, the Potency entry is “inactive”.

Regarding `O=S(=O)(Cl)c1ccccc1`, the Potency result is “inactive”.

As for `CC(=O)CCC(C)=O`, the Potency entry was “inactive”.

For the compound `C=CC(=O)OC(C)(C)C`, the Potency entry was “inactive”.

Consider `CCO[C@H]1O[C@@H]2OC3(C)CC[C@H]4[C@H](C)CC[C@@H]([C@H]1C)[C@@]24OO3`, for which the Potency entry is “inactive”.

For `O=C1NCN(c2ccccc2)C12CCN(CCCOc1ccc(F)cc1)CC2`, the Potency result was “inactive”.

As to `COC(=O)c1cncn1C(C)c1ccccc1` (stereo not given), the Potency entry is “inactive”.

Take `COP(=O)(OC)O/C(=C/Cl)c1cc(Cl)c(Cl)cc1Cl`: the Potency entry is “inactive”.

Consider `CS/C(C)=N/OC(=O)N(C)SN(C)C(=O)O/N=C(\C)SC`, for which the Potency was 49 µM (active).

Regarding `O=S(=O)(O)C(F)(F)C(F)(F)C(F)(F)C(F)(F)F`, the Potency result was “inactive”.

In the case of `C[C@@H]1CC[C@H]2[C@@H](C)C(=O)O[C@@H]3O[C@@]4(C)CC[C@@H]1[C@]32OO4`, the Potency result was “inactive”.

As to `O=C(Nc1ccccc1)Nc1cnns1`, the Potency result is “inactive”.

For the compound `N#Cc1ccc(Cl)cc1`, the Potency entry is “inactive”.

With `CC(C)N(CCC(C(N)=O)(c1ccccc1)c1ccccn1)C(C)C` (stereo not given), the Potency result was “inactive”.

In the case of `C(=NC1CCCCC1)=NC1CCCCC1`, the Potency entry was “inactive”.

As for `CC(Cl)C(C)Cl` (stereo not given), the Potency entry is “inactive”.

In the case of `NCC(CC(=O)O)c1ccc(Cl)cc1` (stereo not given), the activity change, negative = cytotoxicity is 15% [at 0.29 µM].

For `Cc1ccccc1CCl`, the Potency entry was “inactive”.

For `CCOP(=O)(OCC)O/C(=C/Cl)c1ccc(Cl)cc1Cl`, the Potency result is “inactive”.

Consider `CCOP(=O)(OCC)Oc1ccc([N+](=O)[O-])cc1`, for which the Potency entry was “inactive”.

For `Clc1ccc(C2(Cn3cncn3)CC(Br)CO2)c(Cl)c1` (stereo not given), the Potency entry is “inactive”.

On to `BrCCCCBr`, for which the Potency entry is “inactive”.

As for `C=C(C#N)CCC#N`, the Potency entry is “inactive”.

In the case of `Cc1ccc(N)cc1C`, the Potency result was “inactive”.

In the case of `Oc1ccc(Cl)c(Cl)c1Cl`, the Potency result was “inactive”.
